The full data set covers some 8,800 targets. This sample favours those with a hit. About 0.5% of all pairs of compound and target were hits. Values without a mark were called inactive.
Key:
Experiment in all cases: log2 fold change, soluble protein after heating vs DMSO (PISA); higher = thermal stabilisation; K562 lysate, 10 uM; active = over 0.2 and 3.5 SD of the protein, either way, in both replicates (recomputed)
lapatinib = compound: CS(=O)(=O)CCNCc1ccc(-c2ccc3ncnc(Nc4ccc(OCc5cccc(F)c5)c(Cl)c4)c3c2)o1 [lapatinib]
Summary of the method: (§1)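 Dounce homogenisation of K562 pellets in PBS pH 7.4 with 1 mM MgCl2 produced a crude extract, used at 1 mg/mL protein. Exposure to 10 μM compound lasted 30 min, and aliquots were then heated for 3 min across 48°C-58°C, pooled and brought to 0.5% NP-40 at 4°C. The supernatant after 21,000xg for 90 min was quantified by TMTpro 16plex LC-MS/MS with channel sums equalised. Duplicate values are given as log-two fold change in thermal stability relative to solvent controls.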

pictilisib = compound: CS(=O)(=O)N1CCN(Cc2cc3nc(-c4cccc5[nH]ncc45)nc(N4CCOCC4)c3s2)CC1 [pictilisib]
Summary of the method: as §1

crizotinib = compound: C[C@@H](Oc1cc(-c2cnn(C3CCNCC3)c2)cnc1N)c1c(Cl)ccc(F)c1Cl [crizotinib]
Summary of the method: as §1

[1] = compound: C[C@H](C1=CC=C(C=C1)C(=O)NC2=C3C=CNC3=NC=C2)N
Summary of the method: as §1

duvelisib = compound: C[C@H](Nc1ncnc2nc[nH]c12)c1cc2cccc(Cl)c2c(=O)n1-c1ccccc1 [duvelisib]
Summary of the method: as §1

gandotinib = compound: Cc1cc(Nc2cc(CN3CCOCC3)c3nc(C)c(Cc4ccc(Cl)cc4F)n3n2)n[nH]1 [gandotinib]
Summary of the method: as §1

tozasertib = compound: Cc1cc(Nc2cc(N3CCN(C)CC3)nc(Sc3ccc(NC(=O)C4CC4)cc3)n2)n[nH]1 [tozasertib]
Summary of the method: as §1

doramapimod = compound: Cc1ccc(-n2nc(C(C)(C)C)cc2NC(=O)Nc2ccc(OCCN3CCOCC3)c3ccccc23)cc1 [doramapimod]
Summary of the method: as §1

bafetinib = compound: Cc1ccc(NC(=O)c2ccc(CN3CC[C@H](N(C)C)C3)c(C(F)(F)F)c2)cc1Nc1nccc(-c2cncnc2)n1 [bafetinib]
Summary of the method: as §1

[2] = compound: Cc1cccc(CC(=O)N2CCc3c2ccc(-c2cn(C)c4ncnc(N)c24)c3F)n1
Summary of the method: as §1

Sequence of UniProt P62873 (P62873 whole entry, looked up): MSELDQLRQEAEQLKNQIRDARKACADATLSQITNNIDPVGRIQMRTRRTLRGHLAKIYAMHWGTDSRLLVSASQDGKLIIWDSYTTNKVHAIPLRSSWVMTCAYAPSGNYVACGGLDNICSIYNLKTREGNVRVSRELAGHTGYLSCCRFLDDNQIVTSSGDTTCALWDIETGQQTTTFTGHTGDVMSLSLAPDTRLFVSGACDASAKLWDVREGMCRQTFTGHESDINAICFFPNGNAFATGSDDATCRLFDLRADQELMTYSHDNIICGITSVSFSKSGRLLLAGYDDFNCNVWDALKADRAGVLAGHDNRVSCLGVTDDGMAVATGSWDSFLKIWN
Sequence of UniProt P14866 (P14866 whole entry, looked up): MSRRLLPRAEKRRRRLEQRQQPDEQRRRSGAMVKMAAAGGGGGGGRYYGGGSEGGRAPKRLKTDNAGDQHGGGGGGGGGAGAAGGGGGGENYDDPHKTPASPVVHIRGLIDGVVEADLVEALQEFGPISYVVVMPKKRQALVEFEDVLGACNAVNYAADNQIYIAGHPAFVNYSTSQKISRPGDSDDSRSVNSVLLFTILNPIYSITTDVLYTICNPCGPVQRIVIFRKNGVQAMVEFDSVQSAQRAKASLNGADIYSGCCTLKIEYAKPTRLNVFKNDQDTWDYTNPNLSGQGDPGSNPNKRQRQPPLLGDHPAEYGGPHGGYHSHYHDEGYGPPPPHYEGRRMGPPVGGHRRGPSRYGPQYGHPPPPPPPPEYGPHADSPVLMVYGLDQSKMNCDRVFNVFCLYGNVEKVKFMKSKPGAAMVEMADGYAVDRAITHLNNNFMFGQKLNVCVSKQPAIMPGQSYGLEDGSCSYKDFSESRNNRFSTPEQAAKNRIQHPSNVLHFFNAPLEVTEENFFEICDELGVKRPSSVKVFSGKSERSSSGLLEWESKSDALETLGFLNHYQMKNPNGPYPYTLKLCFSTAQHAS
Sequence of UniProt Q96EW2 (Q96EW2 whole entry, looked up): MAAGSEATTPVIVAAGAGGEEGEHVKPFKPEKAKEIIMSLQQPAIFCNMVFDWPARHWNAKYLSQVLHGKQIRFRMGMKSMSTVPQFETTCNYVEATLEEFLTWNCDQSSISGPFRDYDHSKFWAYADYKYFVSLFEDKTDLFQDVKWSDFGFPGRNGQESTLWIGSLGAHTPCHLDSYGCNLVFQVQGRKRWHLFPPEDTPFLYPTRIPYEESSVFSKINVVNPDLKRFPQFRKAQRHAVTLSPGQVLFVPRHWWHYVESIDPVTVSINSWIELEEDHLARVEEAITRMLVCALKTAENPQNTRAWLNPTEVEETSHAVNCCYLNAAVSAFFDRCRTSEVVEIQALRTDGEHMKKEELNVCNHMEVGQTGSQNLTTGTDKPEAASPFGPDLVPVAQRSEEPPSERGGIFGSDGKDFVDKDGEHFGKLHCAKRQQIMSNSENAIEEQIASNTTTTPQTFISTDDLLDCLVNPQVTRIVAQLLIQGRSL
Sequence of UniProt Q13418 (Q13418 whole entry, looked up): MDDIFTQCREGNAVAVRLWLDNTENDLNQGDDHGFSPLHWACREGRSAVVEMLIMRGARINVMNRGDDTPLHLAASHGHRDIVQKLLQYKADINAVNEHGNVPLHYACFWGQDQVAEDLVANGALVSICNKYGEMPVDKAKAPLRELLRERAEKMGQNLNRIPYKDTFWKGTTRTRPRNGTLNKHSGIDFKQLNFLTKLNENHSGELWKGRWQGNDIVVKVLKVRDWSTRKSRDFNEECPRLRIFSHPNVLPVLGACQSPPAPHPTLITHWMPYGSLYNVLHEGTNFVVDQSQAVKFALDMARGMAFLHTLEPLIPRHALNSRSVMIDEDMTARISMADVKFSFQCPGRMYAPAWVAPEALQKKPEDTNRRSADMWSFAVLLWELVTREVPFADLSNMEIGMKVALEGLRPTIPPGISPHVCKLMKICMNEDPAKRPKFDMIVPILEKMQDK
Sequence of UniProt P55795 (P55795 whole entry, looked up): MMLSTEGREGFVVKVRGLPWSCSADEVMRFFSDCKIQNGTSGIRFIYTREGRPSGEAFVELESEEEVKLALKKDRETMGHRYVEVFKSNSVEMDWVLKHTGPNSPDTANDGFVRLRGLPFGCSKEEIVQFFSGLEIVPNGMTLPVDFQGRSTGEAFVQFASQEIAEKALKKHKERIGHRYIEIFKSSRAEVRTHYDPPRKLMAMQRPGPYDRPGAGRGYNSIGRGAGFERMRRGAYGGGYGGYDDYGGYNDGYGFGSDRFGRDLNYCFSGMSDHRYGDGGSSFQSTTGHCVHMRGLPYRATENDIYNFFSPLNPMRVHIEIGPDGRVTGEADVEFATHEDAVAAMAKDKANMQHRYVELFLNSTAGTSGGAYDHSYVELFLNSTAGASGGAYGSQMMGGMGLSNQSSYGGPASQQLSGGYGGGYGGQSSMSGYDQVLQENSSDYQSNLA
Sequence of UniProt Q9UGL1 (Q9UGL1 whole entry, looked up): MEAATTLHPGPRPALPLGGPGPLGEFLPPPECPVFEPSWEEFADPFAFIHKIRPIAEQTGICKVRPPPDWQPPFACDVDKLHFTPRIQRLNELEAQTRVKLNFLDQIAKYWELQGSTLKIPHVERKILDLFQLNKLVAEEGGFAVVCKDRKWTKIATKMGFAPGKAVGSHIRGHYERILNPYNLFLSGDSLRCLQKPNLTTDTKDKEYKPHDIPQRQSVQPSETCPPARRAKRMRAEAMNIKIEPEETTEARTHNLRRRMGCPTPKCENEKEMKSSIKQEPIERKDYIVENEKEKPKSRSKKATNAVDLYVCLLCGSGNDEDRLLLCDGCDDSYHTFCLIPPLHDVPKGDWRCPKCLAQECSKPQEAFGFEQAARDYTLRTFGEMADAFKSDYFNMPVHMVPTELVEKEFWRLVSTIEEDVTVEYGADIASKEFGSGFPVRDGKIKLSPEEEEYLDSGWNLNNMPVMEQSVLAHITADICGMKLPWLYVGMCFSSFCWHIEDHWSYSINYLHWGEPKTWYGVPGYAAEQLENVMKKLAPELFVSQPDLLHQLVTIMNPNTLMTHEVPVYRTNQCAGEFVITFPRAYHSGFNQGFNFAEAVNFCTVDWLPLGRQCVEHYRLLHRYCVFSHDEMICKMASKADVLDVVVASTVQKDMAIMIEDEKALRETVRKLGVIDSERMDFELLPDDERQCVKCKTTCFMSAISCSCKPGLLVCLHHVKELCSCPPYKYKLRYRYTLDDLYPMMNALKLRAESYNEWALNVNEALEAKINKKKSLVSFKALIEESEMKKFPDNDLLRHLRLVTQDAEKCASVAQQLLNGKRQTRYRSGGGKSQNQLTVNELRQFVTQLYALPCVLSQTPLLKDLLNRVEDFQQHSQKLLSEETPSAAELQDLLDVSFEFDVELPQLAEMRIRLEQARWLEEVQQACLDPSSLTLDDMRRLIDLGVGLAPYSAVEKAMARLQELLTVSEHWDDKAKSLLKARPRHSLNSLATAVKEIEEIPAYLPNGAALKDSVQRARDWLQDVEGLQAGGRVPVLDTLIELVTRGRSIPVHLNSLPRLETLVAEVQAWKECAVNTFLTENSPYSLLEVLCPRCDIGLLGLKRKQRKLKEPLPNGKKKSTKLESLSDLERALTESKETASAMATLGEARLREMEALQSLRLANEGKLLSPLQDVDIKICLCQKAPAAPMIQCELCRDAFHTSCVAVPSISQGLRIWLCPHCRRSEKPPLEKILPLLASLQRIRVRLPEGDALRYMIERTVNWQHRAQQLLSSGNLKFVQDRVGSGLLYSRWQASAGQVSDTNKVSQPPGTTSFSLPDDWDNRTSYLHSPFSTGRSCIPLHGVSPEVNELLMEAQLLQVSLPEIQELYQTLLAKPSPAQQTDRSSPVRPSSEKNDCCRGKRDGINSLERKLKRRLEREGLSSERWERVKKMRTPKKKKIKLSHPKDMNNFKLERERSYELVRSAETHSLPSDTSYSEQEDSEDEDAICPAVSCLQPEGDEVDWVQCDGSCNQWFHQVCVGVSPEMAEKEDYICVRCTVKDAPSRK
Sequence of UniProt Q13478 (Q13478 whole entry, looked up): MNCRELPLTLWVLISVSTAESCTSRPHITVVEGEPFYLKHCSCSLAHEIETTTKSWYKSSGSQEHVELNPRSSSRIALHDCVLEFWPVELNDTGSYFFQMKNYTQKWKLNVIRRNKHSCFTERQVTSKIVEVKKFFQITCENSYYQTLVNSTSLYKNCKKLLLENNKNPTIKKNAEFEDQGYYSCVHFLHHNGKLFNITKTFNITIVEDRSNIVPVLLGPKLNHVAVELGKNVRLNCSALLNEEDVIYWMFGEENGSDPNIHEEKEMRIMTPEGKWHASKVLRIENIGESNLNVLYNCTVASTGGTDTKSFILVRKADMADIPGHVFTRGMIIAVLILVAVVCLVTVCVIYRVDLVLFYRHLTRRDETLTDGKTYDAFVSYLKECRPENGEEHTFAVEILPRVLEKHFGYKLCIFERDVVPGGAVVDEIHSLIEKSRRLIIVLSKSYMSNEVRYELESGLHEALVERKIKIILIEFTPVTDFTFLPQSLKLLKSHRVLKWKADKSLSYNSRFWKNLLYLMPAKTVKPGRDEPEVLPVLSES
Sequence of UniProt O94927 (O94927 whole entry, looked up): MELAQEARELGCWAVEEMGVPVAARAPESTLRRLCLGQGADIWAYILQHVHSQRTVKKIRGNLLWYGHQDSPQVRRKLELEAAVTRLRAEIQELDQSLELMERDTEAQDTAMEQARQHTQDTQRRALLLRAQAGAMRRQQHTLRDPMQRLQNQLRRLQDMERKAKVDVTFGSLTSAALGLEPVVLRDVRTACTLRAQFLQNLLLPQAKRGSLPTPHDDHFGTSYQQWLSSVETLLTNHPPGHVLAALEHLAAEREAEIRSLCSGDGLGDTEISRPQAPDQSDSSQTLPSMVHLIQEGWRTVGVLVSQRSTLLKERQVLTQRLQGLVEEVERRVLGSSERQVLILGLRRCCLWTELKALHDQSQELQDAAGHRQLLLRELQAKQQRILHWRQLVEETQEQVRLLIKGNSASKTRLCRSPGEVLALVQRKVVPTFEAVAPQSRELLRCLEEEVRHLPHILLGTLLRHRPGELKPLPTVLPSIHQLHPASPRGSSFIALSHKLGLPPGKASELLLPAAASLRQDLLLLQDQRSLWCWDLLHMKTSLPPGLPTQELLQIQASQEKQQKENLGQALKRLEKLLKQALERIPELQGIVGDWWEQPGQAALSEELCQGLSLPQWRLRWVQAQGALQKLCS

Target	log2 fold change (lapatinib)	log2 fold change (pictilisib)	log2 fold change (crizotinib)	log2 fold change [1]	log2 fold change (duvelisib)	log2 fold change (gandotinib)	log2 fold change (tozasertib)	log2 fold change (doramapimod)	log2 fold change (bafetinib)	log2 fold change [2]
GNB1 (UniProt P62873)	0.054	-0.022	-0.106	-0.114	0.003	0.04	-0.023	0.079	0.123	0.04
IFNGR1 (UniProt P15260)	-0.076	0.153	-0.008	-0.497	0.196	0.263	-0.001	-0.034	-0.144	0.378
IGF2BP2 (UniProt Q9Y6M1)	-0.034	-0.015	0.012	-0.031	0	0.009	-0.011	0.021	-0.093	0.048
GLUD2 (UniProt P49448)	-0.009	0.144	-0.097	-0.004	0.001	0.099	0.03	-0.028	0.049	0.024
GYPA (UniProt P02724)	0.074	-0.01	0.017	0.528 (active)	0.013	-0.197	-0.02	-0.033	0.229	-0.234
INTS10 (UniProt Q9NVR2)	0.097	-0.093	-0.04	0.027	-0.09	-0.168	0.011	0.026	-0.052	0
HECTD3 (UniProt Q5T447)	-0.047	-0.098	-0.034	-0.001	-0.006	-0.013	0.018	0.056	-0.13	-0.004
HLCS (UniProt P50747)	-0.026	-0.022	-0.009	0.199	0.016	-0.002	0.006	0.026	-0.045	-0.007
IFITM3 (UniProt Q01628)	-0.123	-0.067	-0.089	-0.103	-0.005	0.035	-0.153	-0.034	0.09	-0.022
GNL3 (UniProt Q9BVP2)	-0.058	-0.018	-0.134	0.097	0.004	-0.115	-0.013	0.039	-0.128	-0.031
HDAC3 (UniProt O15379)	0.02	0.008	0.015	0.076	-0.067	-0.015	0.054	-0.024	-0.005	-0.045
HEATR6 (UniProt Q6AI08)	-0.014	-0.033	-0.112	-0.037	0.084	0.003	-0.003	-0.011	0.054	0.045
IGF2BP3 (UniProt O00425)	0.013	-0.038	-0.031	-0.032	0.017	-0.04	0.001	-0.006	-0.045	0.053
ILKAP (UniProt Q9H0C8)	0.04	0.049	0.026	0.022	0.007	-0.052	0.031	0.029	0.001	-0.021
GUSB (UniProt P08236)	-0.097	-0.012	-0.044	-0.547 (active)	0.017	0.228	0.02	0.037	-0.057	0.27
GSE1 (UniProt Q14687)	0.006	-0.032	-0.014	-0.073	-0.015	0.011	0.008	-0.019	-0.006	0.051
KIAA0930 isoform 2 (UniProt Q6ICG6)	-0.068	0.016	-0.067	-0.121	-0.037	0.055	-0.015	0.055	-0.051	0.191
HSPBAP1 (UniProt Q96EW2)	-0.074	-0.014	-0.111	-0.076	0.022	0.15	-0.025	0.125	0.052	-0.141
ILK (UniProt Q13418)	0.01	-0.005	-0.038	0.01	-0.036	-0.015	0.005	0.004	-0.002	0.007
HADH isoform 2 (UniProt Q16836)	-0.011	0.04	0.031	0.057	-0.044	-0.05	0.053	-0.055	0.045	-0.055
IL18R1 (UniProt Q13478)	-0.112	0.207	-0.076	-0.116	-0.049	0.092	0.063	-0.111	-0.031	0.045
HAUS5 (UniProt O94927)	-0.036	-0.017	-0.071	0.05	0.044	-0.098	-0.002	0.032	-0.042	-0.029
HNRNPL (UniProt P14866)	0.005	-0.02	-0.042	0.018	0.03	-0.081	-0.011	-0.018	0.004	-0.016
GSTP1 (UniProt P09211)	-0.015	0.021	-0.018	-0.025	0.001	-0.035	-0.007	-0.006	0.01	0.003
GTF2A1 (UniProt P52655)	0.034	0.011	0.055	0.327 (active)	0.009	-0.141	0.064	0.028	0.026	-0.111
HIST2H2BC (UniProt Q6DN03)	-0.024	0.02	-0.024	0.183	-0.083	-0.054	0.019	0.007	0.018	-0.019
IMPDH2 (UniProt P12268)	0.027	0.043	-0.007	-0.011	-0.012	-0.04	-0.017	0.029	0.041	0.012
HNRNPH2 (UniProt P55795)	0.025	-0.004	-0.097	-0.048	-0.024	0.068	-0.032	0.062	0.018	0.008
KDM5B isoform 2 (UniProt Q9UGL1)	-0.006	-0.041	-0.02	-0.003	0	0.257	0.13	-0.033	-0.013	0.29

From the supplement of paper PMC10849652
